In PubChem BioAssay AID624483 (NMMLSC, 2012):
Among all 360,000 compounds or so, about 11,000 (3.1%) were called active. Another 2% or so got no clear call; they are omitted. This excerpt belongs to a sample that is enriched for actives. Unmarked numbers belong to inactive results. Cut-off read from the data, not from the text of the source: active = fluorescence intensity above about 16000; inconclusive = no clear call, values can overlap the other calls; inactive = below that.

Assay: counter-screen for toxin protease inhibitors: compound fluorescence, primary screen, artefact control for toxin protease inhibitor project, biochemical, multiplex microsphere, HTS (AID 624483)
Conditions: compound autofluorescence counterscreen, microsphere flow cytometry; stronger effect = higher value
For `CCCC(=O)N1c2ccccc2NC2=C(C(=O)CCC2)C1c1ccc(F)cc1` (stereo unspecified), the fluorescence intensity was 6490. With `O=C(COc1ccc(Cl)cc1Cl)NCCCNC(=O)c1cnccn1` the fluorescence intensity was 3160. In the case of `COc1ccc(Cl)cc1S(=O)(=O)Nc1cccc(C(=O)O)c1`, the fluorescence intensity is reported as 22100 (active). `CSc1nc(-c2ccco2)nn1C(=O)c1ccccc1Cl` showed a fluorescence intensity of 4950. Compound `Cc1cc(Br)cn2c(Cc3cccc(F)c3)c(-c3cccc(Br)c3)nc12` has a fluorescence intensity of 5680. For `O=C(CCc1ccc(S(=O)(=O)N2CCOCC2)cc1)Nc1ccc2ccccc2c1`, the fluorescence intensity was 21400 (active). `CCOC(=O)NNc1cc(C(F)(F)F)ccn1` showed a fluorescence intensity of 3590. Work on `CN(C)CCNC(=O)c1ccc(-c2cn3c(-c4ccc(Oc5ccccc5)cc4)cnc3cn2)cc1` yielded a fluorescence intensity of 4030. In the case of `Nc1nnc(SCC(=O)Nc2ccc3nc(SCC(=O)Nc4ccccc4)sc3c2)s1`, the fluorescence intensity is reported as 2450. Compound `CCOc1ccc(-c2noc(CCC(=O)NC3CCCC3)n2)cc1OC` has a fluorescence intensity of 4230. In the case of `c1ccc(-c2nnc(SCc3nc4ccccc4[nH]3)o2)cc1`, the fluorescence intensity is reported as 18800 (active). For `CC(C)CCSc1ncnc2c1oc1nc3c(cc12)COC(C)(C)C3`, the fluorescence intensity was 23900 (active). `Cc1ccc(-n2c(C)cc(C(=O)CSc3nnc4ccccn34)c2C)cc1` showed a fluorescence intensity of 2510. In the case of `O=c1c2ccccc2[nH]c(=S)n1-c1cccc(Cl)c1`, the fluorescence intensity is reported as 4010. In the case of `COc1ccc(C(=O)N2CCCCC2c2cc(C(=O)Nc3ccc(F)c(Cl)c3)no2)cc1` (stereo unspecified), the fluorescence intensity is reported as 3750. `C=C(C)CNC(=S)/N=c1\scc(C)n1CC` gave a fluorescence intensity of 8000. Work on `O=C(CC(c1ccccc1)c1ccccc1)NCC(O)c1ccc([N+](=O)[O-])cc1` (stereo unspecified) yielded a fluorescence intensity of 3190. With `C#CCSc1nnc(-c2sc3ccccc3c2Cl)o1` the fluorescence intensity was 19600 (active). In the case of `CC(=O)N1CCN(c2cccc(C)c2C)CC1`, the fluorescence intensity is reported as 20800 (active). With `Cc1cccc(CCNS(=O)(=O)c2ccc3c(c2)NC(=O)CO3)c1` the fluorescence intensity was 6090. Work on `NC(c1csc(NC(=O)Nc2ccccc2Oc2ccccc2)n1)c1ccccc1Cl` (stereo unspecified) yielded a fluorescence intensity of 3590. Work on `CC1(C(=O)NCC2CCOCC2)Cc2c(-c3cccc(C(N)=O)c3)ccnc2O1` (stereo unspecified) yielded a fluorescence intensity of 4060. In the case of `CCOC(=O)CSc1nnc(CNC(=O)c2cccs2)n1-c1ccccc1`, the fluorescence intensity is reported as 24300 (active). `NC(Cc1ccccc1)c1csc(Nc2cc(Oc3ccccc3)ncn2)n1` (stereo unspecified) gave a fluorescence intensity of 3760. With `Cc1nnc(SCc2ccc(C(=O)c3ccc(Cl)cc3)o2)n1-c1ccccc1` the fluorescence intensity was 6940. In the case of `Cc1ccc(NC(=O)NC(=O)c2ccccc2)cc1F`, the fluorescence intensity is reported as 4110. `CCc1nc2ccc(C(=O)NC3CCN(Cc4ccccc4)CC3)cn2c1N(CC)CCOC` gave a fluorescence intensity of 3640. Compound `Cc1ccc(CCN2CC(C(=O)NCCc3ccccc3)CC2=O)cc1` (stereo unspecified) has a fluorescence intensity of 5840. Work on `CCCCCC(=O)N1CCN(S(=O)(=O)c2ccc3c(c2)OCCCO3)CC1` yielded a fluorescence intensity of 5990. In the case of `CN(C)/C=C/C(=O)c1cnc2sccn2c1=O`, the fluorescence intensity is reported as 4610. In the case of `Cc1ccc2nc(NCCCNC(=O)c3cnccn3)c(C#N)cc2c1`, the fluorescence intensity is reported as 20100 (active). Compound `CCc1c(O)nc(SCC(=O)Nc2ccccc2)n(C(C)CC)c1=O` (stereo unspecified) has a fluorescence intensity of 9640. Compound `CCCCn1c(N)c(N(CC)C(=O)/C=C/c2ccco2)c(=O)[nH]c1=O` has a fluorescence intensity of 3280. `Cc1ccc(NC(=O)Nc2ccc3oc(C)nc3c2)cc1` showed a fluorescence intensity of 4170. In the case of `COc1cc(CCN=Cc2ccccc2O)c([N+](=O)[O-])cc1OC`, the fluorescence intensity is reported as 6170. In the case of `CCNC(=O)C1CCCN(C(=O)c2cc(F)ccc2C)CC1` (stereo unspecified), the fluorescence intensity is reported as 3900. `CC1(C)OC(=O)C2=C(C[C@@H](C3CCCCC3)O[C@@H]2c2ccc(Cl)cc2)O1` showed a fluorescence intensity of 6270. With `Cc1ccc(NC(=O)c2ccco2)cc1` the fluorescence intensity was 3370. In the case of `CCCNC(=O)c1cc(C2CCCCN2C(=O)OC)on1` (stereo unspecified), the fluorescence intensity is reported as 3000. In the case of `CCOc1ncccc1C(=O)N(C)CC(=O)Nc1ccc(F)cc1`, the fluorescence intensity is reported as 2630. With `O=C(COc1ncnc2ccccc12)NC(=O)NCc1ccccc1` the fluorescence intensity was 16500 (active). With `C=C1C(=O)[C@]23C[C@H]1CCC2[C@@]1(C)C(C[C@@H]3O)[C@](C)(C(=O)O)CC[C@@H]1O` (stereo partly specified) the fluorescence intensity was 4260. With `COc1ccc(OC)c(CN2C(=O)CCC2(C)C(=O)NC2CCCCCC2)c1` (stereo unspecified) the fluorescence intensity was 23000 (active). For `CCOC(=O)C(C)Sc1nc2ccccc2c(=O)n1CC1CCCCC1` (stereo unspecified), the fluorescence intensity was 19900 (active). `O=C(Nc1ccccc1N1CCN(C(=O)c2ccccc2)CC1)c1ccco1` showed a fluorescence intensity of 3700. For `COCc1nc2ccccc2n1Cc1ccccc1Br`, the fluorescence intensity was 20400 (active). `CC1OC2C(OC1C)N(S(C)(=O)=O)CCN2S(C)(=O)=O` (stereo unspecified) gave a fluorescence intensity of 15900. Work on `Cn1c(=O)cc(OCC(=O)N2CCN(c3ccccc3F)CC2)c2ccccc21` yielded a fluorescence intensity of 2380. Work on `CCOC(=O)N(C)c1c(CC)nc2c(OCc3ccccc3C(=O)OC)cccn12` yielded a fluorescence intensity of 3540. Work on `Cc1cc(=O)oc2c3c(cc(OCC(=O)NCC(O)c4ccccc4)c12)OC(C)(C)CC3` (stereo unspecified) yielded a fluorescence intensity of 5100. `CC(C)(C(=O)N1CCC1(C)C(=O)NS(=O)(=O)c1ccc(Br)cc1)c1ccccc1` (stereo unspecified) gave a fluorescence intensity of 3370. Compound `C=C1C(=O)OC2C1CCC(C)=CCCC1(C)OC21` (stereo unspecified) has a fluorescence intensity of 6040. In the case of `CCOC(=O)C1CCN(c2ncnc3c2oc2ccc(Br)cc23)CC1`, the fluorescence intensity is reported as 22700 (active). With `COc1ccc(C)cc1S(=O)(=O)NCCc1ccccc1` the fluorescence intensity was 11800. `C/C(=N\c1nc2ccccc2n1C)c1cc(Cl)ccc1O` showed a fluorescence intensity of 3250. Work on `Cc1ccc(S(=O)(=O)NCCC(=O)NCc2ccc(Cl)cc2)cc1C` yielded a fluorescence intensity of 4140. In the case of `Nc1nc(SC23CC4CC(CC(C4)C2)C3)ns1`, the fluorescence intensity is reported as 3930. In the case of `COc1ccc2nc(-c3ccccn3)ccc2c1`, the fluorescence intensity is reported as 4000. With `CCCCCCN1CCN(C2CN(Cc3cn(CCCCCC)nn3)S(=O)(=O)C2)CC1` (stereo unspecified) the fluorescence intensity was 5850. With `O=C(Nc1cccc2c1CCCC2)c1ccc(F)cc1` the fluorescence intensity was 4040. With `Cc1ccn2c(=O)nc(SCC(=O)NCc3ccc(F)cc3)nc2c1` the fluorescence intensity was 16300 (active). `COc1cccc(CNc2nc3cc(-c4csc5ccccc45)sc3c(=O)n2C)c1` gave a fluorescence intensity of 4090. `COc1cccc(CNC(=O)C2CC(=O)N(C3CCCCCCC3)C2)c1` (stereo unspecified) showed a fluorescence intensity of 5720. Work on `Cc1ccc2[nH]c3c(=O)n(CC(=O)NCCc4ccc(Cl)cc4)ncc3c2c1` yielded a fluorescence intensity of 5710. `CCCCC[C@H](C)N1C[C@@H](COCc2ccccc2)Oc2cc(N3CC[C@@H](N(C)C)C3)ccc2S1(=O)=O` showed a fluorescence intensity of 5700. Work on `COc1ccc(-c2[nH][nH]c(=O)c2NC(=O)c2ccc([N+](=O)[O-])cc2)cc1` yielded a fluorescence intensity of 4210. `CCn1c(SCC(=O)NCC2CCCO2)nc2cc(S(=O)(=O)N3CCCCC3)ccc21` (stereo unspecified) gave a fluorescence intensity of 3450. For `O=S(=O)(c1ccc(Cl)cc1)N1CCCN(c2ccc(C(F)(F)F)cn2)CC1`, the fluorescence intensity was 6060. With `CCOC(=O)c1ccc(N2C(=O)CC(N3CCC(C(=O)OCC)CC3)C2=O)cc1` (stereo unspecified) the fluorescence intensity was 2510. In the case of `CCOC(=O)C1=CN(Cc2ccc(Br)cc2)S(=O)(=O)N(C)C1C` (stereo unspecified), the fluorescence intensity is reported as 2790. `CCOc1c(Nc2cccc(Cl)c2)c(=O)c1=O` showed a fluorescence intensity of 4070. Compound `Nc1nnnn1/N=C/c1cccc(Br)c1` has a fluorescence intensity of 3440. With `CCn1c(SCC(=O)Nc2cc(C)ccc2C)nnc1-c1cnccn1` the fluorescence intensity was 4580. Work on `CCOC(=O)CSc1nnc(CNC(=O)c2cccs2)n1-c1cc(OC)ccc1OC` yielded a fluorescence intensity of 9680. For `Cc1nn(-c2ccccc2)c(Cl)c1C(=O)Nc1ccccc1`, the fluorescence intensity was 20900 (active). Work on `CC(C)C[C@@H]1Cc2[nH][nH]c(=O)c2[C@H](CCc2ccccc2)O1` yielded a fluorescence intensity of 4470. Compound `CCn1c(CN2C(=O)CSc3ccccc32)n[nH]c1=S` has a fluorescence intensity of 6470. Compound `COc1cccc(CNC(=O)[C@@H]2CCCN2C(=O)[C@@H]2CCCN2C(=O)c2ccccc2)c1` has a fluorescence intensity of 6440. Compound `COc1ccc(CCNC(=O)c2c(C)nn(-c3ccccc3)c2Cl)cc1` has a fluorescence intensity of 5520. With `Cc1cc(N=CC2=C(O)CCCC2=O)no1` the fluorescence intensity was 3160. `COc1ccc2ccccc2c1CNc1nnnn1C` showed a fluorescence intensity of 4610. In the case of `COc1cccc(CNc2nc(NCc3cccs3)nc3ccsc23)c1`, the fluorescence intensity is reported as 3840. Compound `CCOC(=O)Cc1csc(SCC(=O)NC(C)C23CC4CC(CC(C4)C2)C3)n1` (stereo unspecified) has a fluorescence intensity of 9570. `O=C(Nc1ccc(F)cc1)Nc1nnc([C@H]2C[C@H](O)[C@@H](CO)O2)s1` gave a fluorescence intensity of 2870. For `CCCCN(C=O)c1c(CC)nc2c(OCCC3CCCCC3)cccn12`, the fluorescence intensity was 3460. With `CC1=C(C(N)=O)C(c2ccc(F)cc2)n2nc(CCCO)nc2N1` (stereo unspecified) the fluorescence intensity was 3660. `Cn1cccc1Cc1nnc(SCC(=O)NCCc2ccccc2)n1-c1ccc(F)cc1` showed a fluorescence intensity of 5310. In the case of `Cc1ccc(S(=O)(=O)Nc2ccc3ncccc3c2)cc1`, the fluorescence intensity is reported as 22700 (active). For `O=C1c2ccccc2C(=O)N1CCCc1nc(-c2ccccc2)no1`, the fluorescence intensity was 21200 (active). `COc1ccc(S(=O)(=O)Nc2cc(C)on2)cc1NC(C)=O` showed a fluorescence intensity of 4100. Work on `O=C(O)CSc1nnc(-c2ccc3c(c2)OCO3)n1-c1ccccc1` yielded a fluorescence intensity of 2040.
